Screens from PubChem.
In the library only some 2.1% were active in any assay of this set; here they are far more common.
Abeta rescue = compounds reversing amyloid beta toxicity in yeast. yeast expressing A-beta42, growth rescue, OD600, 48 h; response scale: 0% DMSO, 100% iron-clioquinol control. Potency, µM (titrated, usually from 46.1 µM), actives largely listed as activators. 0.063% of 410,000 active. AID 1347071; further: nearly all actives have a fitted effect of over 55% in size
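Yeast growth medium received pinned compounds, then yeast cells expressing toxic A-beta were added; plates incubated at 30 C for 48 hr. Growth read as absorbance at 600 nm, normalized to DMSO and equimolar FeCl3 plus clioquinol controls.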
aSyn rescue = rescues yeast growth from alpha-synuclein toxicity; Yeast expressing alpha-synuclein, growth rescue, BacTiter-Glo, 24 h; Potency, µM (series often up to 46.1 µM), usual class: activators; 0.14% of 370,000 active; further: nearly all actives have a fitted effect of over 65% in size
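Galactose-induced alpha-syn yeast (OD600=0.02, raffinose-pregrown) + pinned cpd, 24 hr, 30 deg C; growth by BacTiter-Glo luminescence. Growth restoration scores as activation.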
TDP-43 yeast inh = inhibitors of TDP-43 toxicity in yeast. TDP-43 expressing yeast growth rescue, BacTiter-Glo, 24 h. Potency, µM (top dose mostly 46.1 µM), hits mostly activators. 1.8% of 410,000 active. AID 652104; further: nearly all actives have a fitted effect of over 50% in size
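Yeast expressing TDP-43 (pregrown in raffinose, seeded at OD600=0.02 in galactose medium) exposed to compounds 24 hr at 30 deg C. Growth read by BacTiter-Glo luminescence; rescue of toxicity appears as increased signal.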
PTAP TSG101 blk = blocks PTAP/TSG101 interaction to inhibit HIV-1 budding; Q99816; Fluorescence polarization, FITC-PTAP peptide / Tsg101 binding; Potency, µM (titrated, usually from 115 µM), actives largely listed as inhibitors; 340,000 tested, under 10 active; active means well fitted inhibition curve with a large enough effect in the main read-out, with a control signal flat, not every such curve was filed as active; inconclusive means small, poorly fitted or top-dose-only effect, or effect the other way, or a change in a side signal; inactive means no such curve, though single readings can be large or run the other way
Target sequence (Q99816 whole entry, looked up): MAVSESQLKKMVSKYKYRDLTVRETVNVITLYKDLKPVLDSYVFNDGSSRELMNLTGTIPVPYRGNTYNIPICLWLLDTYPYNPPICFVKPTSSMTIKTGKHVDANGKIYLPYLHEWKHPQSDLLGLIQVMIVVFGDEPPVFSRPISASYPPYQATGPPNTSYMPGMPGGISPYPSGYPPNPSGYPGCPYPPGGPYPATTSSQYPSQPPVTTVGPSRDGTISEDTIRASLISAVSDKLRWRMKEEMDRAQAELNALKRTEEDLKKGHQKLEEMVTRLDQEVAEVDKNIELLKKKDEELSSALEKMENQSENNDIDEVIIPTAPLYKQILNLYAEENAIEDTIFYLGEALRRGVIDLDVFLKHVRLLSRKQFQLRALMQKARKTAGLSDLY
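Steps: Tsg101 binding domain dispensed (10 uM final), compounds pinned in DMSO, FITC-labeled PTAP-motif peptide added (50 nM final); after 20 min binding at room temperature, polarization measured.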
FUS suppressor = suppressors of FUS proteinopathy in yeast; S. cerevisiae FUS-expressing, growth rescue, OD600, 24 h; Potency, µM (top dose mostly 76.6 µM), usual class: activators; 0.24% of 390,000 active; further: nearly all actives have a fitted effect of over 55% in size
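FUS-expressing yeast, raffinose-pregrown, induced in 2% galactose minimal medium at OD 0.005; compounds in a dilution series, 24hr at 30C. Growth restoration read as absorbance at 600 nm. CP55940 positive control, DMSO negative.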
Numbers stand for hits; [ ] = another dose, or the depositor's remark. Unless noted, the call rests on the fitted dose curve; in most records, active means well fitted curve in the direction sought with a large enough effect; inconclusive means small, poorly fitted or top-dose-only effect, or another doubt; inactive means no such curve, though single readings can be large; an effect the other way counts as inactive or inconclusive.

Screening O=S(=O)(c1ccc(Cl)cc1)N1CCCCCC1 returned Abeta rescue inactive, aSyn rescue inactive, TDP-43 yeast inh inactive, PTAP TSG101 blk inactive and FUS suppressor inactive.
For CC1(C(=O)NS(=O)(=O)C2CC2)CCCN(C(=O)c2ccco2)C1 (centres undefined) the results were Abeta rescue inactive, aSyn rescue inactive, TDP-43 yeast inh inactive and FUS suppressor inactive.
CC(=O)N1CCN(c2cc(-c3ccccc3)nc3cc(-c4cccc(Cl)c4)nn23)CC1 was read as Abeta rescue inactive, aSyn rescue inactive, TDP-43 yeast inh 2.2µM and FUS suppressor inactive.
Screening CCOc1ccc(CNC(=O)c2c(C)nn(-c3ccc(F)cc3)c2-n2cccc2)cc1 returned Abeta rescue inactive, aSyn rescue inactive, TDP-43 yeast inh 14µM and FUS suppressor inactive.
Cc1cccc(OCCSc2nnc(-c3ccoc3C)n2C)c1 was read as Abeta rescue inactive, aSyn rescue inactive, TDP-43 yeast inh 18µM, PTAP TSG101 blk inactive and FUS suppressor inactive.
O=C(NC1CC1)c1cc2c(s1)-c1ccccc1OC2 was read as Abeta rescue inactive, aSyn rescue inactive, TDP-43 yeast inh inconclusive, PTAP TSG101 blk inactive and FUS suppressor inactive.
CCOC(=O)Cn1c(=O)n(CC2CCCO2)c2nc(-c3ccccc3F)nc(C(N)=O)c21 (centres undefined) was read as Abeta rescue inactive, aSyn rescue inactive, TDP-43 yeast inh inactive and FUS suppressor inactive.
Screening O=C(Nc1ccc(Cl)cc1)c1sccc1-n1cccc1 returned Abeta rescue inactive, aSyn rescue inactive, TDP-43 yeast inh inconclusive, PTAP TSG101 blk inactive and FUS suppressor inactive.
Screening CC(=O)N1CCn2c3ccc(C)cc3c3cccc1c32 returned Abeta rescue inactive, aSyn rescue inactive, TDP-43 yeast inh 14µM, PTAP TSG101 blk inactive and FUS suppressor inactive.
Screening Cc1cc(NS(=O)(=O)c2ccc(C(C)C)cc2)no1 returned Abeta rescue inconclusive, aSyn rescue inactive, TDP-43 yeast inh 14µM, PTAP TSG101 blk inactive and FUS suppressor inactive.
Cc1nc(NCCc2ccccc2)c2oc3ccccc3c2n1 was read as Abeta rescue inactive, aSyn rescue inactive, TDP-43 yeast inh 11µM, PTAP TSG101 blk inactive and FUS suppressor inactive.
COc1ccc(CCC(=O)NCC23CC4CC(CC(C4)C2)C3)cc1 was read as Abeta rescue inactive, aSyn rescue inactive, TDP-43 yeast inh inconclusive, PTAP TSG101 blk inactive and FUS suppressor inactive.
Screening CN(Cc1ccc(Cl)s1)C(=O)CCl returned Abeta rescue inactive, aSyn rescue inactive, TDP-43 yeast inh 10µM, PTAP TSG101 blk inactive and FUS suppressor inactive.
`COc1cc(NC(=O)CCC(=O)O)nc(OC)n1` gave Abeta rescue inactive, aSyn rescue inactive, TDP-43 yeast inh inactive, PTAP TSG101 blk inactive and FUS suppressor inactive.
O=[N+]([O-])c1ccc(N2CCN(c3ccccc3O)CC2)c(Cl)c1 was read as Abeta rescue inactive, aSyn rescue inactive, TDP-43 yeast inh inactive, PTAP TSG101 blk inactive and FUS suppressor inactive.
CC(=O)Nc1cc(-c2ccccc2N(C)C)cn2c(-c3cccc(C(F)(F)F)c3)cnc12 was read as Abeta rescue inactive, aSyn rescue inconclusive, TDP-43 yeast inh 25µM and FUS suppressor 32µM.
CC(=O)c1ccc(C(=O)N(Cc2cccnc2)c2nc3c(C)c(C)ccc3s2)cc1 was read as Abeta rescue inactive, TDP-43 yeast inh 22µM and FUS suppressor inconclusive.
For c1coc(-c2nnc3sc(C4CCCCC4)nn23)c1 the results were Abeta rescue inactive, aSyn rescue inactive, TDP-43 yeast inh 18µM, PTAP TSG101 blk inactive and FUS suppressor inactive.
For CCOC(=O)C1CCN(C(=O)c2c(C)oc3c2C(=O)c2ccccc2C3=O)CC1 the results were Abeta rescue inactive, aSyn rescue inactive, TDP-43 yeast inh inactive, PTAP TSG101 blk inactive and FUS suppressor inactive.
For O=C(Nc1cccc(F)c1)N1CCc2nc(NCc3cccc(Oc4ccccc4)c3)ncc2C1 the results were Abeta rescue inactive, aSyn rescue inactive, TDP-43 yeast inh 16µM and FUS suppressor inactive.
CCN(Cc1ccccc1)c1ncnc2c1cnn2-c1ccc(F)cc1 was read as Abeta rescue inactive, TDP-43 yeast inh 25µM and FUS suppressor inactive.
